Assay results published in ChEMBL document CHEMBL4513216, “Probing the Open Global Health Chemical Diversity Library for Multistage-Active Starting Points for Next-Generation Antimalarials” (ACS Infect Dis, 2020).
Out of some 69,000 compounds screened, about 8,600 (12%) showed an effect of 50% or more. The list comes from a sample in which strong results are over-represented; it also holds similar structures and randomly drawn compounds.

tested on: Plasmodium berghei; experiment: Screen against P. berghei liver stage (PbLuc), transformed with Luciferase, at 10uM; assay type: functional, HepG2; details: tested at 10 uM

Structure (SMILES) | INHIBITION [%]
COc1ccc(OC)c(C2CCN(C(=O)CCc3n[nH]c(N)n3)C2)c1 (stereo not given) | -24
O=c1occ(CN2CCCCCC2)c(O)c1CN1CCOCC1 | -28.7
CC(C)(CNCc1ccc(OCc2cscn2)cc1)C(N)=O | -47
Cc1nnc(-c2cccc(N3CCC(NC4CCSC4)CC3)c2)s1 (stereo not given) | 18.9
CCn1cc(CN2CCCN(C(=O)c3cccn3C)CC2)cn1 | 13.6
CC(=O)N1CCc2c(nc(N(C)C)nc2N(C)CCCC2CCCO2)C1 (stereo not given) | 21.7
CCCn1cc(C(=O)N2CCOC(c3nc(-c4cccs4)no3)C2)cn1 (stereo not given) | 48.6
Cc1nc(N2CCCC2)nc2c1CCN(C(=O)C1CCC1)CC2 | -21.1
CCOCCCNS(=O)(=O)c1ccc2c(c1)NC(=O)C(C)O2 (stereo not given) | 2.55
O=C(c1cccnc1)N1CCc2ncnc(C3CCOC3)c2CC1 (stereo not given) | 25.6
Cc1cnn(CC2CN(Cc3ccc(C(N)=O)cc3)CCO2)c1 (stereo not given) | 37.4
O=C(O)COc1ccc(Cl)cc1CN1CCC2(CCOCC2)CC1 | 64.5
Cc1nc(CN2CCCN(C(=O)c3ccn(C)c(=O)c3)CC2)cs1 | -12.2
Nc1ccnn1C1CCN(Cc2ccccc2)C1 (stereo not given) | 43.1
CNC(=O)[C@@H]1C[C@@H](N)CN1C(=O)CCSCc1ccccc1 | -15.1
CCOC(=O)CNC(=O)N1CCCC(CNC(=O)c2ccco2)C1 (stereo not given) | 3.73
CC(C)c1nnc2n1CCN(C(=O)c1ccc3c(c1)CCC3)C2 | -12.2
CN(Cc1cnn(C)c1)C(=O)C(c1ccccc1)N1CCSCC1 (stereo not given) | -13.4
Cc1ncc(-c2ccnc(N3CCC[C@@H]3CO)n2)c(-c2cccnc2)n1 | 20.4
CCOCCCC(=O)N(C)C(c1cccc(F)c1)c1ccccn1 (stereo not given) | -18
COCCn1ccc2ccc(C(=O)N3CCN(C(C)=O)CC3)cc21 | 10.5
CCc1cc(O)n2nc(C3CCCN3C(=O)c3ccccn3)cc2n1 (stereo not given) | 18.85
CC(C)CN1CCC(NCCNc2cccnc2)CC1 | 52.7
COc1ccc2c(c1)OCC(Cc1cc(N3CCCC3)cnn1)C2 (stereo not given) | -43.7
CCc1cc2c(N3CCCC(c4cc(C(N)=O)[nH]n4)C3)ncnc2s1 (stereo not given) | 55
CC(CN1CCOCC1)NC(=O)N1CCN(S(C)(=O)=O)CC1 (stereo not given) | -34.4
Cc1cccc2c1cnn2CCCNC(=O)C1CC1 | 66.5
O=c1oc(-c2cccs2)nn1CC(O)c1ccc2c(c1)CCC2 (stereo not given) | 59.4

Structure (SMILES) | INHIBITION [%]
Cn1cc(CN2CCc3ccc(=O)n(Cc4ccncc4)c3CC2)cn1 | 20.6
O=C1CN(c2ccc(CNC(=O)NCc3ccoc3)cc2)CCN1 | -22.9
COc1ccc(F)cc1CN1CCC(O)(CN2CCCCC2)C1 (stereo not given) | 16.1
CC(=O)NCC(=O)N1C[C@@H]2CC[C@H](Oc3ccccc3Cl)[C@@H]2C1 | 30.8
CNc1nc(C(=O)N2C[C@@H]3CC[C@H]2CN(C2CCOCC2)C3)cs1 | 12.8
c1ccc(-c2nc(CNC3CCCN(c4cccnn4)C3)no2)cc1 (stereo not given) | 48.4
COc1ccccc1N1CCN(c2nc(N)nc3[nH]cnc23)CC1 | 20.6
CN(C)c1cc(CNC(=O)c2cn(-c3ccc(F)cc3)nn2)ccn1 | 70.6
CC[C@@H](c1ccccc1)n1c(C2CC2)n[nH]c1=O | 37.3
Cc1noc(C)c1CN1C[C@H](OCC(=O)N(C)C)[C@H]2COC[C@H]21 | 15.3
Cc1nc[nH]c1CN1C[C@@H]2OCCN(c3ncccn3)[C@@H]2C1 | 42.7
O=C1CCC2(CCCN(CCc3ccccc3)C2)N1Cc1cccnc1 (stereo not given) | 23.2
CC(C(=O)Nc1cccc(C(F)(F)F)c1)N(C)CCN1CCOCC1 (stereo not given) | 35.2
O=S(=O)(C1CC1)N1CC[C@]2(C[C@@H](Oc3ccccn3)CO2)C1 | 17.3
CCCn1nccc1NC(=O)CN1CCc2cnc(C(C)C)nc2C1 | 55
O=C1COc2ccc(Br)cc2CN1CC1CC1 | 0.0996
O=C(CCN1CCNCC1)N1CCC2(CC1)c1ccccc1CC2O (stereo not given) | 31.6
Cn1cccc1C(=O)N1CCCC2(CCCN2Cc2cccnc2)C1 (stereo not given) | 56.9
COc1c(CNCCc2c[nH]c3cc(F)ccc23)c(C)nn1C | 70.2
Cc1ccc(F)c(S(=O)(=O)N2CCCC2c2ccncc2)c1 (stereo not given) | 45.3
Cc1ccc(CN2CC[C@@H](N3CCOCC3)[C@@H]2Cc2cccnc2)o1 | 12.1
COCC1CN(C(=O)c2ccco2)Cc2cn(C)nc21 (stereo not given) | -30.6
O=C(NC1CC(F)(F)C1)[C@]12COC[C@H]1CN(Cc1ccccc1)C2 | 61.1
CS(=O)(=O)N1CCOCC2(CCN(Cc3ccc[nH]3)CC2)C1 | 57.1
Cc1nc(CN(Cc2ccc3c(c2)OCCO3)C2CCCC2)no1 | -31.8
Clc1ccccc1C1(c2ccnc(CC3CC3)n2)CCNCC1 | 43.5
Cc1ccc(C(=O)NCc2ccnc(N(C)C)c2)c(C)c1 | -29.1
